For 103 molecules, INHIBITION results are on record in ChEMBL document CHEMBL4513216, “Probing the Open Global Health Chemical Diversity Library for Multistage-Active Starting Points for Next-Generation Antimalarials” (ACS Infect Dis, 2020).

Each structure is given as a SMILES string. Screen size: about 68,000 compounds; about 2,700 (4%) showed an effect of 50% or more. The sample holds strong results, similar compounds and a random draw of the others, so the mix is not that of the screen.

The test concerns Plasmodium berghei. Briefly: Screen against P. berghei liver stage (PbLuc), transformed with Luciferase, at 2uM. It is filed as functional, HepG2. Conditions: tested at 2 uM.
Turning to `CSCC(=O)N(C)Cc1ccc(N(C)C)cc1`, the INHIBITION is on record as -20.68%.
For `Cc1ccc(CN(C)C(C(=O)O)c2ccc3c(c2)OCO3)o1` (stereo not drawn) the value was -39.01%; for `COCc1nc2cc(NCc3ncc[nH]3)ccc2o1`, 12.94%.
On to `C[C@H]1CN(C(=O)c2cscn2)C[C@@]12CCN(c1ccsc1)C2=O`, for which the INHIBITION was 55.8%.
Under `O=C(c1cn(-c2ccccc2)nn1)N1CCCC(n2cccn2)C1` (stereo not drawn) stands -3.05%; under `O=C(c1cc(C2CC2)[nH]n1)N1CCN(Cc2ccc(Cl)cc2)CC1`, 59.99%; under `Cc1nnc([C@H]2C[C@H]3OCC[C@H]3N(S(=O)(=O)N(C)C)C2)o1`, 11.18%.
For `Cc1cc(C)n(C2=NC(NCCCO)c3c(sc4c3CCCC4)N2)n1` (stereo not drawn) the value was 30.54%; for `COc1ncc(NCc2ccc(F)cc2)cc1C(N)=O`, 17.18%.
For `CC(C)(C)c1cnc(CN2CCCCC2Cn2cccn2)o1` (stereo not drawn) the value was -23.94%.
For the molecule `CCN(Cc1ccco1)C(=O)NCc1nnc2n1CCC2`, the INHIBITION is 11.78%.
With `CCc1ccccc1C(=O)N1CCCC1CC(=O)c1cnn(C)c1` (stereo not drawn), the INHIBITION is listed as -7.41%.
For `COc1ccnc(N2CCN(C(=O)c3cscn3)CC2)n1` the value was 50.98%.
Turning to `CNC(=O)N1CCc2cc(C(=O)NCC3CC3)c(NC(C)C)nc2CC1`, the INHIBITION was found to be 11.9%.
For `COCC[C@]1(O)CCN(Cc2nc(C)c(C)s2)C[C@H]1C` the value was 11.48%; for `CC(C)(C)n1ncc2c1NC(=O)CC2c1cccc(O)c1` (stereo not drawn), 31.54%.
For `CC(=O)NCCC1CCCCN1S(=O)(=O)c1cccc(F)c1` (stereo not drawn) the value was 50.91%; for `Cc1cn2nc(N3CCCC3C(=O)N3CCN(C)CC3)sc2n1` (stereo not drawn), 7.67%.
On to `Cc1ncc(CN2CCCC(c3nc4ccccc4n3C(C)C)C2)s1` (stereo not drawn), for which the INHIBITION was 61.57%.
Under `Cc1cccc(CN2C[C@@H]3CN(C(=O)c4cnoc4C)C[C@@H]3C2=O)n1` stands 35.89%; under `CS(=O)(=O)c1ccc(C(=O)NCc2nc3cc(F)ccc3[nH]2)cc1`, 44.61%; under `Cc1cnc(N)c(C(=O)C2CCN(C(=O)c3ccccc3F)CC2)c1`, 21.37%.
For the molecule `CN(C)Cc1nnc(C2CCCN(Cc3ccc(Cl)s3)C2)n1C` (stereo not drawn), the INHIBITION is given as 7.64%.
In the case of `COC(=O)CC(NC(=O)c1ccc(OC)cc1OC)c1cccs1` (stereo not drawn), the INHIBITION turned out to be 27.47%.
Under `CN1CC(=O)N(c2cnn(C)c2)CC12CCN(Cc1ccccc1)C2` (stereo not drawn) stands 15.96%; under `C=C(C)COc1cccc(C(=O)N(CC)Cc2nc(COC)no2)c1`, -18.57%.
For `Cc1ccc(OCC(=O)N2CCOCC(O)(CN3CCCC3)C2)cc1C` (stereo not drawn) the value was 5.47%.
Under `C=c1ccoc1=C1NN=C(CNCCn2cccn2)O1` stands 58.49%.
In the case of `COc1cc(CNCCn2cc(C)cn2)c2c(c1)CC(C)O2` (stereo not drawn), the INHIBITION stood at -11.26%.
For `CCc1ccc(CNc2ccccc2CN2CCC(O)CC2)o1` the value was -10.29%; for `CNc1cc(C)nc(C2CN(Cc3cncs3)CCO2)c1` (stereo not drawn), -29.68%; for `CCN1CCN(C2CCN(Cc3noc(C)n3)CC2)C1=O`, 62.13%.
Regarding `CC(C)C(=O)N1CCC12CCCN(C(=O)c1ccccc1)C2` (stereo not drawn), the INHIBITION came to -1.55%.
For `Cc1cc(C)c(CNC(=O)CC2CCCO2)c(=O)[nH]1` (stereo not drawn), the INHIBITION was -36.34%.
For `Cc1csc(N2CCN(Cc3cscn3)CC2C)n1` (stereo not drawn) the value was -7.32%; for `CCOCCCNC(=O)C1(C)CCC(=O)N1c1ccccc1F` (stereo not drawn), 19.99%.
Under `Cc1nccn1CCC1CCN(C(C)C)CC1` stands 4.53%.
With `Cc1nc(CNCc2c(C(C)C)nn(C)c2N2CCOCC2)cs1`, the INHIBITION was determined as 7.64%.
As to `CN1[C@@H](C(=O)NCC2CC2)C[C@@H]2CN(Cc3ccoc3)C[C@@H]21`, the INHIBITION is listed as 40.83%.
Turning to `Cc1ccc(C)c(NC(=O)Cn2nc(C)c(C#N)c2N)c1`, the INHIBITION was -15.17%.
Under `COc1ccc2c(c1)CCCN(C(C)C(=O)NC(C)C)C2` (stereo not drawn) stands 47.68%; under `Cc1nc2c(c(=O)[nH]1)CN(C(=O)CCC1CCCN(C)C1)C2` (stereo not drawn), 19.48%; under `Cc1ccc(CN2CC3(CCN(S(=O)(=O)c4ccccc4)C3)C2)o1`, 31.5%.
For `CC(=O)N1CC[C@H]2OCC[C@@]2(C(=O)NCCc2ccccn2)C1`, the INHIBITION was determined as 7.55%.
As for `CC(=O)Nc1nc(C(=O)N2CCCCC2Cn2cc(C)cn2)cs1` (stereo not drawn), the INHIBITION was -7.73%.
Under `CN(Cc1nc2ccccc2c(=O)[nH]1)C1CC(=O)N(C2CC2)C1=O` (stereo not drawn) stands -68.81%; under `CN(CCc1ccccn1)CCc1nccs1`, 15.84%.
Under `Cc1nccn1C1CCCN(C(=O)c2ccc3nncn3c2)C1` (stereo not drawn) stands 47.87%.
For `Cc1ccc(N2CCCC(NCc3cccc4c3OCCO4)C2)nn1` (stereo not drawn) the value was 15.13%.
With `Cn1cc(N2CC3(COCCN(Cc4ccsc4)C3)OCC2=O)cn1` (stereo not drawn), the INHIBITION is given as -17.88%.
Under `Cc1cc(C)c(OCC(=O)NS(=O)(=O)c2c(C)noc2C)c(C)c1` stands 5.72%; under `CCOc1nnc(CN2CCCC(c3nc4ccccc4[nH]3)C2)s1` (stereo not drawn), 53.63%; under `CC(C)N(C(=O)CCc1cccc(F)c1)C1CCOCC1`, -7.16%.
As for `Cc1nc(NC(=O)c2c(-n3cnnn3)sc3c2CCCC3)sc1C`, the INHIBITION is 76.25%.
With `Cc1cccc2nc(CSCC(=O)Nc3nnc(C(C)C)s3)cc(=O)n12`, the INHIBITION came out at 52.21%.
As to `CCOCC(=O)N1CCC(Oc2ccc(Cl)cn2)CC1`, the INHIBITION is listed as -4.69%.
For `Cc1cc(C2CCC2)nc(N2CCC3(CCCNC3=O)C2)n1` (stereo not drawn) the value was 4.74%; for `Cc1nnc(CN(Cc2cccc(Br)c2)C2CC2)o1`, -21.25%.
Under `COCC(=O)N1CCC2(CCN(Cc3cccnc3)C2)CC1` stands 51.81%.
Under `O=c1ccc(-c2cccs2)nn1CN1CCOC(c2ccccc2)C1` (stereo not drawn) stands -30.87%; under `CC(NC(=O)c1cccc(CCC(C)(C)O)c1)c1nnc(N)s1` (stereo not drawn), 18.84%.
As for `CN1CCC(c2cccc(NCc3nccn3C)n2)CC1`, the INHIBITION is reported as 29.25%.
On to `COc1ccccc1OCCN1CCCC(c2cc(C(N)=O)[nH]n2)C1` (stereo not drawn), for which the INHIBITION is reported as 31.51%.
Under `O=C(c1cc(C2CC2)on1)N1C[C@@H]2COC[C@]2(COc2cccnc2)C1` stands 22.68%; under `CNc1[nH]nc(N)c1C(=O)Nc1ccc(OC)cc1`, 52.21%.
Under `CCOC(=O)Cn1c(=O)nc(N)c2c(-c3ccc(OC)cc3)csc21` stands 69.62%; under `CCNC(c1ccc(F)cc1)c1cccnc1` (stereo not drawn), -49.8%; under `Cc1nnc2n1CCN(Cc1nc(-c3ccoc3)no1)C2`, -25.13%.
As to `CCOCC1CN(c2ncc(F)cn2)Cc2cn(CC)nc21` (stereo not drawn), the INHIBITION is -10.78%.
For `c1csc(CN2C[C@@H](n3cccn3)[C@H]3OCCC[C@H]32)c1` the value was 51.85%.
Turning to `CN(C)C(=O)[C@@H]1CC[C@@H]2[C@@H](CCN2Cc2nccs2)O1`, the INHIBITION is 6.66%.
For `Cc1nc(C2CCCN(C(=O)c3c(C)nn4cccnc34)C2)no1` (stereo not drawn) the value was -1.02%; for `Cc1noc([C@H]2COC[C@H]3CN(C(=O)Cc4ccc(F)cc4)C[C@H]32)n1`, 11.08%; for `O=C(Cc1ccc2c(c1)OCCO2)NCCc1nnc2n1CCC2`, -29.94%.
For the molecule `Cc1cc(CN2CCCC2c2noc(C)n2)no1` (stereo not drawn), the INHIBITION was determined as -52.52%.
For `CNC(=O)CS(=O)(=O)C1CCN(S(=O)(=O)c2ccccc2Br)CC1` the value was 27.5%.
Under `c1cncc(-c2nccc(CN3CCC(N4CCCCC4)CC3)n2)c1` stands 25.72%; under `CCc1c(C(=O)O)nnn1-c1cc(C)cc(C)c1`, -50.41%.
Under `CC[C@@H](c1ccccc1)n1c(C2CC2)n[nH]c1=O` stands 43.05%.
For the molecule `Cn1cc(CCNC(=O)NC2CCS(=O)(=O)C2)cn1` (stereo not drawn), the INHIBITION is on record as 0.3%.
Regarding `O=C(C1CCOCC1)N1CCc2ncnc(-c3ccc(F)cc3)c2CC1`, the INHIBITION worked out at -7.01%.
Under `CC(Nc1ccn(Cc2ccccn2)n1)C(=O)NC(C)(C)C` (stereo not drawn) stands -48.1%; under `CCN(CCO)C[C@@H]1CN(c2cc(C(F)(F)F)cc(C)n2)C[C@@H]1CO`, 14.59%.
Under `CCOc1ccc(N(CC(=O)c2ccccc2)C2=NCCCCC2)cc1` stands 20.74%.
For `CC(C)(C)NS(=O)(=O)c1ccc(NC(=O)C2CC2)cc1` the value was 17.2%; for `Cc1noc(C)c1CN1CC2(CCCCN2C)CC1=O` (stereo not drawn), 21.57%.
In the case of `Cc1nccn1CC1CCCN1S(=O)(=O)Cc1ccccc1` (stereo not drawn), the INHIBITION is 0.26%.
For `Cc1ccc(C(C(=O)N(C)CCc2cn[nH]c2)N(C)C)cc1` (stereo not drawn) the value was 69.67%; for `COCCN1CCc2ccc(=O)n(Cc3csc(C)n3)c2CC1`, -80.01%; for `CCN(CCc1nccs1)C(=O)c1ccco1`, 44.23%.
Under `CN(Cc1ccc(O)cc1)C(=O)NC1CCCN(c2ncccn2)C1` (stereo not drawn) stands 36.95%; under `Cc1ccc([C@@H]2CN(S(=O)(=O)N3CCC(C)CC3)C[C@H]2N(C)C)cc1`, 65.1%; under `CCN(CC)C1(Cc2cc(CC(C)C)on2)COC1`, 32.59%.
For `CN(CCCN1CCCC1)[C@@H]1c2ccccc2C2(CCNCC2)[C@H]1O` the value was 9.18%; for `Cc1noc(C(C)N2CCN(c3ncnc4sccc34)CC2)n1` (stereo not drawn), 52.89%.
Consider `CCN(Cc1ccncc1)C(=O)C1COc2c(cccc2OC)C1` (stereo not drawn), for which the INHIBITION was 57.75%.
For `Cc1ccc(CN2CCCC3(CCCN3S(C)(=O)=O)C2)s1` (stereo not drawn), the INHIBITION is reported as 51.26%.
For `O=C(Cn1cccc2cc(-c3ccc(F)cc3)nc1-2)N1CCC(O)CC1` the value was 92.28%; for `CC1=CCN(S(=O)(=O)c2cccc(C(=O)N3CCCN(C)CC3)c2)CC1`, 23.17%.
Under `Cn1cnc2c1CCN(CCCOc1ccc(C#N)cc1)C2` stands 40.29%; under `Cn1c(CN2CCOC[C@H]2c2nc(C(C)(C)C)co2)nc2ccccc21`, -39.35%.
In the case of `Cn1cc(-c2ncc3c(c2C(=O)O)CCN(Cc2ccco2)C3)cn1`, the INHIBITION is 2.26%.
With `Cc1nn(C)c2nc(N3CCCCC3c3ccc(F)cc3)sc12` (stereo not drawn), the INHIBITION was 8.3%.
